Experimental data reported in PubChem BioAssay.
The source made the active and inactive calls.

Key:
[1] = small molecules captured by biotinylated probe aFSTL3 – biochemical, small-molecule microarray, fluorescence 635/667, stem cell growth factor project, primary screen (AID 1064); settings: higher = more signal;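 further: measures binding of the biotinylated anti-FSTL3 antibody to printed compounds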
[2] = binders from COS7 lysate, DM2A8 probe, primary screen, torsin A project, cell lysate, small-molecule microarray, fluorescence 635/667 (AID 1065); settings: higher = more signal, COS7 lysate expressing mutant human TOR1A
[3] = small molecules captured by biotinylated probe aFGF2 – biochemical, small-molecule microarray, fluorescence 635/667, stem cell growth factor project, primary screen (AID 1067); settings: higher = more signal;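 further: measures binding of biotinylated aFGF2 protein to printed compounds on slides; z-score merges feature fluorescence and signal-to-noise across triplicate slides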
[4] = small molecules captured by biotinylated probe aFGF10 – biochemical, small-molecule microarray, fluorescence 635/667, stem cell growth factor project, primary screen (AID 1071); settings: higher = more signal;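 further: score merges 667 nm spot intensity and signal to noise from triplicate slides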
[5] = target: Neurogenic locus notch homolog protein 2 (Homo sapiens) (UniProt Q04721); assay: small molecules binding Notch2 protein – biochemical, small-molecule microarray, 635 nm fluorescence, stem cell growth factors, primary screen (AID 1073); settings: higher = more signal
[6] = target: Pro-neuregulin-1, membrane-bound isoform (Homo sapiens) (UniProt Q02297); assay: small molecules binding neuregulin-1 protein – biochemical, small-molecule microarray, fluorescence 635/667, psychiatric disease protein project, primary screen (AID 1075); settings: NRG1 binding, 635 nm fluorescence, higher = more signal;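 further: score combines 667 nm spot fluorescence with signal to noise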
[7] = test system: Neuregulin-1 EGF-like domain; assay: small molecules binding NRG1 EGF domain – biochemical, small-molecule microarray, 635 nm fluorescence, primary screen (AID 1081); settings: higher = more signal;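 further: binding of the protein to compounds printed on small-molecule microarray slides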
[8] = FRG1 expression reporter modulators in myotubes – cell-based, C2C12 myotubes, firefly/Renilla luciferase, luminescence, FRG1 inhibition for FSHD, primary screen (AID 1084); settings: FRG1 promoter luciferase, higher = more signal, called active from +8 up or from −8 down
[9] = small molecules captured by biotinylated probe aFST – biochemical, small-molecule microarray, fluorescence 635/667, stem cell growth factor project, primary screen (AID 1086); settings: higher = more signal;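 further: score merges 667 nm fluorescence with signal-to-noise of each printed compound spot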
[10] = binders of probe aHhip on microarray, primary screen, stem cell growth factor project, biochemical, small-molecule microarray, fluorescence 635/667 (AID 1087); settings: higher = more signal;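 further: score merges spot fluorescence at 667nm with spot signal to noise ratio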
[11] = test system: PRMT1 (protein arginine N-methyltransferase 1); assay: small molecules binding arginine methyltransferase PRMT1 – biochemical, small-molecule microarray, 635 nm fluorescence, primary screen (AID 1088); settings: higher = more signal;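 further: binding of Prmt1 protein to compounds spotted on small-molecule microarray slides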
[12] = growth effects on S. cerevisiae YJM789 – YJM789 clinical isolate, OD600, 24 h, basal, primary screen (AID 1089); settings: higher = more signal, called active from +8 up or from −8 down;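 further: growth of clinical yeast isolate S. cerevisiae YJM 789 seeded 1000 cells per well; test concentration not given here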
[13] = S. pombe growth modifiers, basal conditions – strain 972, OD600, 24 h, no modulator, primary screen (AID 1090);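 further: basal condition with compound alone and no growth modifier present; test concentration not given here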; settings: S. pombe 972 growth, higher = more signal, called active from +8 up or from −8 down
[14] = budding yeast growth modifiers under rapamycin – strain BY4716, OD600, 96 h, primary screen (AID 1091); further: test concentration not given here; settings: S. cerevisiae BY4716 + rapamycin, higher = more signal, called active from +8 up or from −8 down
[15] = target: Torsin-1A-interacting protein 2 (Homo sapiens) (UniProt Q8NFQ8); assay: small molecules binding lysate-expressed LULL1 – cell lysate, human LULL1 lysate, 635/667 nm fluorescence, primary screen (AID 1092); settings: small-molecule microarray, hLULL1 lysate binding, 635 nm fluorescence; higher = more signal;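 further: probe is lysate of COS7 cells overexpressing human LULL1; score merges per-feature 667 nm fluorescence with signal-to-noise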
[16] = optical density change of DRC41 E. coli – strain DRC41, OD650, 24 h, E. coli filamentation project, primary screen (AID 1093);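 further: MC1000 strain lacking acrAB efflux and sulA so SOS filamentation is blocked; test concentration not given here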; settings: E. coli DRC41 growth, higher = more signal, called active from +8 up or from −8 down
[17] = probe aLefty2 binding to arrayed compounds – biochemical, biotinylated probe, 635/667 nm fluorescence, primary screen (AID 1094); settings: small-molecule microarray, higher = more signal;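 further: score merges spot fluorescence near 667 nm with spot signal-to-noise ratio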
[18] = test system: Noggin (protein binding on small-molecule microarray); assay: small molecules binding Noggin protein – biochemical, 635/667 nm fluorescence, primary screen (AID 1095); settings: 635 nm fluorescence, higher = more signal;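 further: score merges 667 nm feature fluorescence with signal to noise over triplicate slides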
[19] = target: Neurogenic locus notch homolog protein 3 (Homo sapiens) (UniProt Q9UM47); assay: small molecules binding NOTCH3 protein – biochemical, 635/667 nm fluorescence, primary screen (AID 1096); settings: small-molecule microarray, 635 nm fluorescence, higher = more signal
[20] = probe aEGFR binding to arrayed compounds – biochemical, biotinylated probe, 635/667 nm fluorescence, primary screen (AID 1097); settings: small-molecule microarray, higher = more signal;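 further: probe is a biotinylated anti-EGFR antibody binding compounds printed on slides; score combines fluorescence near 667 nm and signal to noise of each spot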

Torsin-1A-interacting protein 2 (Homo sapiens), sequence (Q8NFQ8 whole entry, looked up): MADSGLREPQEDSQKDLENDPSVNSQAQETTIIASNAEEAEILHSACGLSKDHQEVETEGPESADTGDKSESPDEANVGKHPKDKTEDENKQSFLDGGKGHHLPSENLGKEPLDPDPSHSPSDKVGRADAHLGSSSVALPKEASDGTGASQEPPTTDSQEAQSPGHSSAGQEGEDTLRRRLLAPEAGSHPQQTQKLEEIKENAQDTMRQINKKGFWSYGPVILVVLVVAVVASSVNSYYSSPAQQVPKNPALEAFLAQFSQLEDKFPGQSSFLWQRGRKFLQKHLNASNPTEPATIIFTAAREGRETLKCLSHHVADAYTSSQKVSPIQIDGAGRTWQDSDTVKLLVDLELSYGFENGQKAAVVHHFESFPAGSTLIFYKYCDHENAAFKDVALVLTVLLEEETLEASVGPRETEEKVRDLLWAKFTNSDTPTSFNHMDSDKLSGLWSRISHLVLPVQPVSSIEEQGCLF
Pro-neuregulin-1, membrane-bound isoform (Homo sapiens), sequence (Q02297 whole entry, looked up, the tested form may be a part, canonical isoform): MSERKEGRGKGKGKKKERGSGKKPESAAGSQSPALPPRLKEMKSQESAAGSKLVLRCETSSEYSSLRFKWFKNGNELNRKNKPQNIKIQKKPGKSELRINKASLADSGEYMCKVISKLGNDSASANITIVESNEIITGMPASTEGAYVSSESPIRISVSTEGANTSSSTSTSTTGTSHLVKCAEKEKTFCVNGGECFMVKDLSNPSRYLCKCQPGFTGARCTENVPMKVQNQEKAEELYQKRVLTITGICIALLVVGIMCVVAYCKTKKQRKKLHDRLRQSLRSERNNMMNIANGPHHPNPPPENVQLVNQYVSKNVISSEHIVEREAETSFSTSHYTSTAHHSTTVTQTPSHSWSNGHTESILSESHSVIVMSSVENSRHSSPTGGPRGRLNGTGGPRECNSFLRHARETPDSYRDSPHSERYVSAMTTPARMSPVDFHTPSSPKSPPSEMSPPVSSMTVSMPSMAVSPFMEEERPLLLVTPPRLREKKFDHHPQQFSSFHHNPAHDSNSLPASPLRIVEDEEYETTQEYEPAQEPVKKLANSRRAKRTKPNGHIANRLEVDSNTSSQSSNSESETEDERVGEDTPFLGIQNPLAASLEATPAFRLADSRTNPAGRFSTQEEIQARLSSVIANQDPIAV
Neurogenic locus notch homolog protein 3 (Homo sapiens), sequence (Q9UM47 whole entry, looked up): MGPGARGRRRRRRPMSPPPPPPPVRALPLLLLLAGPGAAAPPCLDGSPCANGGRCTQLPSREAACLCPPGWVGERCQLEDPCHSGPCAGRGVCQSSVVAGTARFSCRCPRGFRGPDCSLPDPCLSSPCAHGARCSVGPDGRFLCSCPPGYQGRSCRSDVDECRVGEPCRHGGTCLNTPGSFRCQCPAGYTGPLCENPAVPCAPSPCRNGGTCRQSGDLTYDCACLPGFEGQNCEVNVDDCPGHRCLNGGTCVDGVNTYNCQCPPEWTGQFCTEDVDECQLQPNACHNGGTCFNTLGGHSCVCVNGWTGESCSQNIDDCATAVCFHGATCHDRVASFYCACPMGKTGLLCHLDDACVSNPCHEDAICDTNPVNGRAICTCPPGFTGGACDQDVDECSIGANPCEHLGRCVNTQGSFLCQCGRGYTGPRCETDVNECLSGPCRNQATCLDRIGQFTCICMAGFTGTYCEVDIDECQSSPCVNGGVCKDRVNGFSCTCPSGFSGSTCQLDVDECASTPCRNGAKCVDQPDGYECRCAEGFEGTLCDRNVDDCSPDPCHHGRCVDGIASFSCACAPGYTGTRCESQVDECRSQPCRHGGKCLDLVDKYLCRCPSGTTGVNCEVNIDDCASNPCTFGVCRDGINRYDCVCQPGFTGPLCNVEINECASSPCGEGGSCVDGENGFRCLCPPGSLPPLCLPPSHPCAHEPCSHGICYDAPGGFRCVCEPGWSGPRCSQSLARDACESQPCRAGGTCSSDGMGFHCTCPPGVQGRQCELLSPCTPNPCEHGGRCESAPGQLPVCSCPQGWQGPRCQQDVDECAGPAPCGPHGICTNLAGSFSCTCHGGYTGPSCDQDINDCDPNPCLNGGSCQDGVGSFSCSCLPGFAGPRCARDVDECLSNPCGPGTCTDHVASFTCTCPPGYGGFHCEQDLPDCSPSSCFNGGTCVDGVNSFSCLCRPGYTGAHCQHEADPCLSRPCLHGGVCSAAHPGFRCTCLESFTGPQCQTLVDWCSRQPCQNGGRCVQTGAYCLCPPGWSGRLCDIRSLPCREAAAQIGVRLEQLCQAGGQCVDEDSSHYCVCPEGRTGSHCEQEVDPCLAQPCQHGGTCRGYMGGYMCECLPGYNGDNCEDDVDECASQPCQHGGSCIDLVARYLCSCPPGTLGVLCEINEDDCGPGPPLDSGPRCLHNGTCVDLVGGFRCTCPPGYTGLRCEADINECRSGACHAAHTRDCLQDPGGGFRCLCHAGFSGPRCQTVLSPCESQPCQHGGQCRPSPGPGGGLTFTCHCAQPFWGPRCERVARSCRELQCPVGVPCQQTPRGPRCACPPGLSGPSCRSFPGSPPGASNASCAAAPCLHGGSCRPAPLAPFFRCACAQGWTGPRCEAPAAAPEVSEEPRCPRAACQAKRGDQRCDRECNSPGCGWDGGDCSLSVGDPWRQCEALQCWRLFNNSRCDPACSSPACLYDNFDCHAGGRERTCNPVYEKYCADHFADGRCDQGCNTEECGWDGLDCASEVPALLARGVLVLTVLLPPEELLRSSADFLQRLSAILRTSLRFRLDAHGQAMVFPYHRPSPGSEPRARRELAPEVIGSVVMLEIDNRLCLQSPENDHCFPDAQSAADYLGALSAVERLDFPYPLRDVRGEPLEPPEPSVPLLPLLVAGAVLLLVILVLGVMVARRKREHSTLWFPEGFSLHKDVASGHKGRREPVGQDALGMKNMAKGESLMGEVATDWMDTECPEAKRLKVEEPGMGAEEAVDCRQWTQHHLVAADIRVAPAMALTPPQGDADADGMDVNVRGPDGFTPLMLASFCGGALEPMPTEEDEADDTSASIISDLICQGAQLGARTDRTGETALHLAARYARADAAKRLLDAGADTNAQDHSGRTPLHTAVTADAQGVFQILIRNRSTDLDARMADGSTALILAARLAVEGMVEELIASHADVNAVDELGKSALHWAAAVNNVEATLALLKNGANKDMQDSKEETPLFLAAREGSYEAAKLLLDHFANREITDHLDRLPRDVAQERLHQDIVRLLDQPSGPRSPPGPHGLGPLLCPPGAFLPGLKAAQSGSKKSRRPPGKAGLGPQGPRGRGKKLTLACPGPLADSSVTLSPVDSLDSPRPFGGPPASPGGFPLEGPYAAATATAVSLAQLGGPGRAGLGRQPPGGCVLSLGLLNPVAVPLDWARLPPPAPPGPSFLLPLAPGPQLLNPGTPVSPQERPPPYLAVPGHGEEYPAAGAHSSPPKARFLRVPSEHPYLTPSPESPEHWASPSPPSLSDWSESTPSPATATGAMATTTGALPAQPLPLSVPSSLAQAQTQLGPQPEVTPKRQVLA

Structure (SMILES) | composite z-score [1] | composite z-score [2] | composite z-score [3] | composite z-score [4] | composite z-score [5] | composite z-score [6] | composite z-score [7] | z-score [8] | composite z-score [9] | composite z-score [10] | composite z-score [11] | z-score [12] | z-score [13] | z-score [14] | composite z-score [15] | z-score [16] | composite z-score [17] | composite z-score [18] | composite z-score [19] | composite z-score [20]
COCCOC(=O)N1C(=O)[C@@]2(c3cc(C#CC4(O)CCCCCC4)ccc31)[C@H](C(=O)NC[C@H](O)c1ccccc1)[C@H]1C(=O)O[C@H](c3ccccc3)[C@H](c3ccccc3)N1[C@@H]2c1ccc(OCCO)cc1 | -0.38 | -0.166 | 0 | 0.353 | 0.672 | 0.985 | 1.14 | 0.78 (inactive) | 0.409 | -0.0994 | 1.55 | 1.94 (inactive) | 0.814 (inactive) | 5.65 (inactive) | 2.33 | 1.35 (inactive) | -0.121 | 1.78 | 1.15 | -0.0978
O=C1N(Cc2ccccc2)c2ccccc2[C@H]2OC(c3ccc(OCCCO)cc3)=N[C@@]12CCS(=O)(=O)c1ccccc1 | 0.149 | 0.527 | 0.11 | 0.951 | 0.931 | 1.76 | 1.28 | -1.25 (inactive) | 0.574 | 0.167 | 1.54 | 1.19 (inactive) | 0.485 (inactive) | 8.14 (active) | 3.36 | -0.81 (inactive) | 0.0137 | 1.75 | 1.08 | -0.0531
COCCCNC(=O)[C@@]1(Cc2ccccc2CN=[N+]=[N-])N=C(c2ccc(OCCCO)cc2)O[C@H]1c1ccccc1N=[N+]=[N-] | 0.749 | 1.06 | 0.0524 | 1.18 | 1.18 | 0.765 | 1.05 | -1.21 (inactive) | 1.27 | 0.351 | 1.31 | -0.299 (inactive) | -0.954 (inactive) | 2.08 (inactive) | 2.67 | 2.53 (inactive) | 0.214 | 0.399 | 0.671 | 0.525
COCCOC(=O)N1C(=O)[C@@]2(c3ccccc31)[C@H](c1ccc(OCCO)cc1)N1[C@H](c3ccccc3)[C@H](c3ccccc3)OC(=O)[C@H]1[C@@H]2C(=O)NC[C@H](O)c1ccccc1 | -0.115 | 0.537 | 0.0276 | 0.228 | 0.614 | 1.52 | 1.35 | -1.51 (inactive) | 0.576 | -0.0753 | 1.53 | 2.2 (inactive) | 0.892 (inactive) | 6.77 (inactive) | 3.09 | -0.0625 (inactive) | 0.187 | 1.19 | 1.04 | -0.0759
CN1C(=O)C2C=CC(C(O)COCc3ccccc3)N(Nc3ccccc3)C2C1=O (stereo not given) | -0.121 | 0.165 | 0.308 | 0.389 | 1.33 | 0.374 | 1 | 0.146 (inactive) | 0.486 | -0.166 | 0.691 | 0.12 (inactive) | 1.15 (inactive) | -0.116 (inactive) | 3.54 | -0.309 (inactive) | 0.147 | 0.28 | 0.896 | -0.0232
CN(C)CCCCCCNC(=O)[C@@H]1C[C@@H]2C(=O)NCC(=O)N2[C@@H]1c1ccc(O)cc1 | -0.316 | 1.51 | 0.0231 | 1.26 | 0.194 | 0.504 | 1.34 | 2.08 (inactive) | 0.92 | 0.107 | 1.53 | -1.2 (inactive) | -0.639 (inactive) | -0.296 (inactive) | 2.72 | -0.427 (inactive) | -0.16 | 1.47 | 1.04 | -0.0304
COCC1=C([C@H](O)CCc2ccccc2)[C@H](CO)[C@@H]2C(=O)N(C)C(=O)[C@@H]2C1 | -0.479 | 0.24 | -0.235 | 0.367 | 0.396 | 0.378 | 0.15 | -2.22 (inactive) | -0.0346 | -0.226 | 0.267 | 0.119 (inactive) | -0.551 (inactive) | 0.165 (inactive) | 0.258 | 1.99 (inactive) | -0.184 | 0.396 | -0.351 | -0.106
COc1ccccc1CN1C(=O)c2ccccc2[C@@H](C(=O)NCC(C)C)[C@@H]1c1ccc(CO)cc1 | 0.482 | -0.117 | 0.0342 | -0.0779 | 1.07 | 0.869 | 0.7 | -1.97 (inactive) | 0.0346 | -0.0994 | -0.106 | 0.444 (inactive) | -0.288 (inactive) | 0.125 (inactive) | 2.18 | 0.0616 (inactive) | -0.0042 | -0.081 | -0.222 | -0.0398
COCCCNC(=O)[C@@]1(Cc2ccccc2N=[N+]=[N-])N=C(c2ccc(OCCCO)cc2)O[C@H]1c1ccccc1CN=[N+]=[N-] | 0.377 | 0.556 | 0.185 | 1.07 | 1.47 | 1.78 | 1.26 | -0.344 (inactive) | 0.893 | -0.192 | 1.56 | -0.873 (inactive) | 0.553 (inactive) | 6.93 (inactive) | 3.49 | 1.04 (inactive) | 0.235 | -0.0194 | 1.07 | 0.43
COC(=O)[C@@]1(Cc2ccc(OC)cc2)[C@H]2c3cc(C(=O)N(C)C)n(Cc4cc(C)n(C)n4)c3C[C@H]2CN1C(=O)c1ccccc1 | 0.223 | 0.221 | 0.468 | 1.26 | 1.33 | 1.92 | 1.31 | 2 (inactive) | 0.732 | 0.309 | 0.847 | 0.296 (inactive) | 0.134 (inactive) | 0.562 (inactive) | 3.99 | -1.13 (inactive) | 0.14 | 0.119 | 0.598 | 0.0423
CCCNC(=O)[C@@H]1c2ccccc2C(=O)N(CC23CC4CC(CC(C4)C2)C3)[C@H]1c1ccc(CO)cc1 | -0.371 | -0.101 | -0.0588 | 0.618 | 1.56 | 1.3 | 1.26 | -2.41 (inactive) | 1.3 | 0.0373 | 1.44 | -0.449 (inactive) | -1.63 (inactive) | 0.835 (inactive) | 2.79 | -0.693 (inactive) | 0.267 | 0.406 | 1.1 | 0.167
COC(=O)C(CC#Cc1ccc2c(c1)[C@]1(C(=O)N2)[C@H](c2ccc(OCCO)cc2)N2[C@H](c3ccccc3)[C@H](c3ccccc3)OC(=O)[C@H]2[C@@H]1C(=O)O)C(=O)OC | 0.915 | 0.831 | 0.102 | 0.727 | 0.85 | 2.03 | 1.26 | -0.434 (inactive) | 1.37 | 0.398 | 1.53 | 2.49 (inactive) | -0.0363 (inactive) | -0.881 (inactive) | 3.1 | 1.95 (inactive) | 0.607 | 0.612 | 0.822 | 0.374
